# Assay outcomes from PubChem.
# Hits are enriched below; roughly 1.9% of the tested compounds scored in any of these assays.
# FUS yeast rescue: qHTS for Suppressors of FUS Proteinopathy: Primary screen using FUS-linked yeast assay | S. cerevisiae FUS-expressing, growth rescue, OD600, 24 h | Potency, µM (series often up to 76.6 µM), actives largely listed as activators | actives 0.24% (n = 390,000) | AID 1347120, 2019; note: nearly all actives have a fitted effect of over 55% in size
#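 Toxicity suppression screen in FUS-yeast. Cells induced with 2% galactose, starting OD 0.005, treated 24hr at 30C with compounds at multiple final concentrations; growth by OD600.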
# TDP-43 yeast inh: qHTS of TDP-43 Inhibitors. TDP-43 expressing yeast growth rescue, BacTiter-Glo, 24 h. Potency, µM (doses to about 46.1 µM), usual class: activators. actives 1.8% (n = 410,000); note: nearly all actives have a fitted effect of over 50% in size
#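 Readout is BacTiter-Glo luminescence of cell growth, so inhibitors register as activators. TDP-43-expressing yeast at OD600=0.02 in galactose medium, after raffinose pregrowth to mid-log, were incubated with compound for 24 hr at 30 deg C.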
# PTHR1 ag: qHTS for PTHR1 Agonists: Primary Screen; Potency, µM (titrated, usually from 115 µM), usual class: activators; Parathyroid hormone/parathyroid hormone-related peptide receptor (Homo sapiens), Q03431; HEK293 GP2 PTHR1 cells, GloSensor cAMP luminescence, 1 h; actives 0.075% (n = 410,000); note: nearly all actives have a fitted effect of over 55% in size
# Target sequence (Q03431 whole entry, looked up): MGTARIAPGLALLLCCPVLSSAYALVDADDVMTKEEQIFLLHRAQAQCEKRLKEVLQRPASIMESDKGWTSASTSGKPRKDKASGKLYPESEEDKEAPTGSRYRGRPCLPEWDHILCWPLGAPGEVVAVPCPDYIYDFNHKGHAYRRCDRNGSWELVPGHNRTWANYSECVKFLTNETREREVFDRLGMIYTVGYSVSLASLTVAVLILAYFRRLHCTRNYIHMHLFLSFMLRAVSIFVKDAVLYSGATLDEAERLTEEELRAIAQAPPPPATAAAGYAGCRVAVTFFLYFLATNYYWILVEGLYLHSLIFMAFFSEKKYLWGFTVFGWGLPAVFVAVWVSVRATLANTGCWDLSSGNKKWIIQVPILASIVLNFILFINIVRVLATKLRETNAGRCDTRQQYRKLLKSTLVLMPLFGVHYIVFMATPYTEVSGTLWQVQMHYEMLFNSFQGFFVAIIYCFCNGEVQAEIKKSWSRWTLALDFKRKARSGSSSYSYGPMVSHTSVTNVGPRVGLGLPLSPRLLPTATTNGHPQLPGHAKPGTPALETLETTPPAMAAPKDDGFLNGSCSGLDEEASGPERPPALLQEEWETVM
#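 HEK-293-derived GP2 cells expressing PTHR1 and a GloSensor cAMP reporter, 3,000/well, plated overnight, given luciferin plus IBMX (each 0.5 mM as added) for 1 h at 37 °C, then compound for 1 h at 37 °C. Luminescence was read after 15 min at room temperature.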
# aSyn rescue: qHTS of alpha-syn Inhibitors. Yeast expressing alpha-synuclein, growth rescue, BacTiter-Glo, 24 h. Potency, µM (top dose mostly 46.1 µM), hits mostly activators. actives 0.14% (n = 370,000). AID 652106, 2013; note: nearly all actives have a fitted effect of over 65% in size
#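 Screening used galactose-induced yeast with toxic alpha-synuclein levels, exposed to compound for 24 hr at 30 deg C. Cell growth, read with BacTiter-Glo luminescence, gave the measured signal.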
# Abeta yeast res: qHTS for compounds that reverse cellular toxicity of Amyloid beta (A-beta) peptide in yeast: Primary Screen; Potency, µM (highest dose often 46.1 µM), most hits filed as activators; actives 0.063% (n = 410,000); yeast expressing A-beta42, growth rescue, OD600, 48 h; response scale: 0% DMSO, 100% iron-clioquinol control; note: nearly all actives have a fitted effect of over 55% in size
#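 Growth rescue measured by 600 nm absorbance after 48 h yeast culture at 30 C with compound. Values normalized between DMSO and an equimolar ferric chloride plus clioquinol control.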
# LDHA inh: qHTS assay for inhibitors of human lactate dehydrogenase | L-lactate dehydrogenase A chain (Homo sapiens), P00338 | purified LDHA, NADH/diaphorase-resazurin fluorescence; hits give low values | activity change, % (values are at about 110 or 230 µM) | actives 0.15% (n = 480,000); in the data active = activity change below about -30%; inconclusive = mostly about -25% to -30%
#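 Human LDH5 at 2 nM final in Tris HCl pH 7.4 with 0.06 mM NADH and 0.2 mM pyruvate, reacted 5 minutes at room temperature. Remaining NADH coupled via diaphorase/resazurin; resorufin fluorescence read at 0 and 20 minutes, normalized to enzyme-free and DMSO wells.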
# Numbers stand for hits; n = inactive; u = inconclusive; x = no result given; ! = not confirmed by another sample. Unless noted, calls come from the whole dose curve; as a rule, active = well fitted curve in the direction sought with a large enough effect; inconclusive = small, poorly fitted or top-dose-only effect, or another doubt; inactive = no such curve, though single readings can be large; an effect the other way counts as inactive or inconclusive.
SMILES,FUS yeast rescue,TDP-43 yeast inh,PTHR1 ag,aSyn rescue,Abeta yeast res,LDHA inh
Cc1ccccc1C1=NN(S(C)(=O)=O)C(c2ccc3nccnc3c2)C1 (stereo not given),x,x,x,x,x,n
O=C(Nc1ccc2nc(SCc3ccc(I)cc3)sc2c1)c1ccc(Cl)cc1,x,x,x,x,x,n
CCOc1ccc(C(=O)NCCc2sc(-c3ccc(OC)c(OC)c3)nc2C)cc1,n,15.8µM,n,n,n,n
Cn1ncc(Cl)c1C(=O)Nc1cccc(Cl)c1,n,7.1µM,n,n,n,n
COc1ccc(/C=N/NC(=O)c2cc(C)oc2C)cc1OCc1ccccc1,n,n,n,n,n,n
Cc1ccc2c(c1)c(C)c(C)n2CC(O)Cn1nnc2ccccc21 (stereo not given),u,u,n,u,10µM,n
CC(C)CCn1c(SCc2ccc(F)cc2)nc2c1c(=O)[nH]c(=O)n2C,x,x,x,x,x,n
COc1ccc(C)cc1NC(=O)c1sc2nc(C)nc(N3CCOCC3)c2c1C,n,n,n,n,n,n
COCCN(Cc1ccco1)C(=O)Cn1nc(Cc2cccnc2)c2ccccc2c1=O,x,x,x,x,x,n
CC(=O)c1ccc(NC(=O)CSCc2cccc(F)c2)cc1,x,x,x,x,x,n
Cc1ccc2c(CC(=O)NNC(=O)c3ccccc3O)coc2c1,35µM,n,n,n,n,n
Clc1ccc(-c2nc3ccc(Cl)cn3c2Cc2cccc(Cl)c2)cc1,u,25.1µM,n,n,n,n
O=C(O)COc1ccccc1/C=N/NC(=O)c1cc2ccccc2cc1O,u,n,25.1µM,n,n,n
CC(NC(=O)c1cc(-c2ccco2)nc2ccccc12)c1ccccc1 (stereo not given),x,x,x,x,x,n
COc1ccc(CNc2oc(COc3cccc(Cl)c3)nc2C#N)cc1,x,x,x,x,x,n
CCOC(=O)[C@]12CCCC=C1N(CCC1=CCCCC1)C(=O)[C@H](CC(=O)NCc1cccc3ccccc13)C2,n,35µM,n,n,u,n
COCCNC(=O)/C(C#N)=C/c1ccccc1Br,n,22µM,n,n,n,n
O=C(c1ccc(Cl)cc1Cl)N(CCS(=O)(=O)N1CCCC1)Cc1cccnc1,x,x,x,x,x,n
Cc1cccc(C)c1NC(=O)C(C1CC1)n1c(=O)c(-c2ccccc2)nc2ccccc21 (stereo not given),n,13µM,n,u,n,n
Cc1cc(OCc2cccc(S(=O)(=O)N3CCOCC3)c2)ccc1Cl,n,35.5µM,n,n,n,n
CCN(CC)CC1CCN(C(=O)c2ccc(C#N)cc2)CC1,x,x,x,x,x,n
Cc1cc(Nc2ncc(Cl)cc2Cl)n(-c2ccccc2)n1,n,7.08µM,n,n,n,n
Cc1ccc(CSc2ccc3nnc(-c4cccnc4)n3n2)cc1,n,n,n,n,n,n
CC1CCc2nc(NC(=O)C3COc4ccccc4O3)sc2C1 (stereo not given),n,35.5µM,n,n,u,n
CC1=NN(/C(=N\c2nnc(C)s2)Nc2ccc(C(C)(C)C)cc2)[C@H](c2ccc(C)cc2)S1,u,35.5µM,n,n,n,n
SMILES,FUS yeast rescue,TDP-43 yeast inh,PTHR1 ag,aSyn rescue,Abeta yeast res,LDHA inh
Cc1ccc(NC(=O)CN2C(=O)N/C(=C/c3cccn3-c3ccc(C(=O)O)cc3)C2=O)cc1,x,n,n,n,n,-30
CCCC(CC)Sc1nc2c([nH]1)c(=S)n(C)c(=O)n2C (stereo not given),x,35.5µM,n,n,n,n
CN(C)CCOC1c2ccccc2C=Cc2ccccc21,n,u,n,u,n,n
CC(C)Cc1cc(C(=O)N2CCN(c3ccc(F)cc3)CC2)no1,n,22.4µM,n,n,n,n
Cc1ccc2c(Cl)cc(Cl)c(OCC(=O)O)c2n1,n,14.1µM,n,n,n,n
COc1cc(-c2cnc3c(NC=O)cc(-c4cccc(C(F)(F)F)c4)cn23)cc(OC)c1OC,u,n,n,n,n,n
Cc1ccc(S(=O)(=O)N2CCN(C(=O)c3ccc(Cn4nnc5ccccc54)cc3)CC2)cc1,x,x,x,x,x,n
CC(C)N(C(=O)[C@H]1C[C@H](CC(=O)NCc2ccco2)C(=O)N2CCc3c([nH]c4ccc(Cl)cc34)[C@]12C)C(C)C,u,35µM,n,n,n,n
O=C(C1CCN(c2ncnc3c2nc2n3CCCCC2)CC1)N1CCN(c2cccc(Cl)c2)CC1,u,n,n,n,n,n
O=[N+]([O-])c1cccc(CN2CCN(Cc3ccco3)CC2)c1,n,n,n,n,n,-43
COc1ccc2nc(N3CCCCC3)c(C#N)cc2c1,n,12.6µM,n,n,n,n
Cc1ccc(NS(=O)(=O)c2ccc(-c3coc(C)n3)cc2)c(Br)c1,n,u,n,n,n,n
Clc1cccc(CNc2ccn3nc(-c4ccc(OCCN5CCOCC5)cc4)cc3n2)c1,n,n,n,u,n,n
Cc1ccc([C@H]2C[C@@H](n3cc(-c4ccc(F)cc4)nn3)[C@H](O)CN2Cc2cccs2)cc1,n,n,n,n,n,n
COc1ccc(-c2csc(C(O)c3ccc(F)cc3)n2)cn1 (stereo not given),n,35.5µM,n,n,n,n
O=C(NCc1ccc2c(c1)OCO2)c1ccc(CS(=O)(=O)c2ccc(Br)cc2)o1,n,n,n,n,n,n
CCN(CC)c1ccc2nc3c4ccccc4c(=O)cc-3oc2c1,n,n,n,n,n,n
CCc1ccccc1-n1c(C)nc2cc(C(=O)NCCc3ccc(Cl)cc3)ccc21,u,31.6µM,n,x,n,n
COc1ccc(-c2cc(NC=O)c3ncc(-c4cccc(C(F)(F)F)c4)n3c2)c(OC)c1,u,16µM,n,n,n,n
O=C(Nc1ccsc1C(=O)NC1CC1)c1ccccc1,n,12.6µM,n,n,n,n
COc1cc(C(O)c2nc(-c3cccs3)cs2)ccc1F (stereo not given),n,n,n,n,n,n
Brc1ccc(-c2nnc(-c3cccnc3)o2)cc1,n,10µM,n,n,n,n
COCCn1c(-n2nc(C)cc2C)nc2c1c(=O)n(Cc1ccccc1Cl)c(=O)n2C,x,x,x,x,x,n
CCOC(=O)C(O)(NC(=O)NC(C)=O)C(F)(F)F (stereo not given),x,x,x,x,x,n
N#Cc1nc(C2CC2)oc1N1CCN(Cc2ccccc2F)CC1,x,x,x,x,x,n
O=C(NCCc1ccc(F)cc1)NC12CC3CC(CC(C3)C1)C2,n,n,n,n,n,n
O=C(CCCC(=O)OCC(Cl)=C(Cl)Cl)Nc1cccc2ccccc12,n,n,n,n,n,n
Fc1ccc(CNc2cc(-c3ccccc3)nc3nncn23)cc1,u,18µM,u,x,n,n
